We go through 94 molecules from PubChem BioAssay AID504834 (National Center for Advancing Translational Sciences (NCATS), 2011).

The whole screen tested about 320,000 compounds, of which about 22,000 (6.9%) were called active. A call without a number means that no potency is given here. Inconclusive results (about 27%) are left out. Calls follow the shape of the dose curve; as a rule, active = well fitted inhibition curve with a large enough effect; inconclusive = small, poorly fitted or top-dose-only effect, or another doubt; inactive = no such curve, though single readings can be large or run the other way. Only a selection was taken, and actives are over-represented in it overall.
Potency is read from the fitted curve at half-maximal effect.

The test can be described thus: Primary qHTS for delayed death inhibitors of the malarial parasite plastid, 96 hour incubation. The conditions noted are these: P. falciparum luciferase reporter growth; series mostly up to 28.7 µM. In a few lines:
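P. falciparum expressing integrated firefly luciferase grown in erythrocytes (2% hematocrit, 0.05% parasitemia final) with compounds for 96 hours at 37 C, 5% CO2. Growth inhibition read as loss of luminescence after adding luciferase detection reagent.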
A general note: qHTS replaces the single test concentration by a dilution series.
Turning to `CCCn1nnnc1NCc1ccc(CC)cc1`, the Potency result was “inactive”.
The value for `CCn1c(COc2ccccc2)nnc1SCC(=O)NCc1ccco1` was “inactive”; that for `CC[C@]1(O)C[C@@H]2CN(CCc3c([nH]c4ccccc34)[C@@](C(=O)OC)(c3cc4c(cc3OC)N(C)[C@H]3[C@@](O)(C(=O)OC)[C@H](OC(C)=O)[C@]5(CC)C=CCN6CC[C@]43[C@@H]65)C2)C1` was 0.147 µM (active); that for `CC1CCN(CC(=O)c2c[nH]c3ccccc23)CC1` was “inactive”.
Then `CC(NS(=O)(=O)c1ccc(Br)cc1)C(=O)NCC1CCCO1` (centres undefined), with “inactive”.
The value for `O=S(=O)(Nc1cccc(Oc2ccc(Cl)cc2)n1)c1ccc(F)cc1` was “inactive”; that for `COC(=O)c1cn(CC(=O)NCc2cccs2)c2ccccc12` was 13.1 µM (active); that for `Nc1ccn(CC(=O)N2CCN(c3ccccn3)CC2)c(=O)n1` was “inactive”.
Turning to `CC(C)Cc1nnc(NC(=O)CCc2ccccc2)s1`, the Potency entry is “inactive”.
The value for `COc1ccccc1C(CNC(=O)c1cccc(NS(=O)(=O)c2ccc(Br)cc2)c1)N(C)C` (centres undefined) was 6.57 µM (active); that for `COc1cccc(CN(C)CC(=O)NCc2ccccc2Cl)c1OC` was “inactive”.
On to `C=CCC(NC(=O)Cc1ccccc1)C(=O)NCCC` (centres undefined), for which the Potency result was “inactive”.
For the molecule `COc1ccnc2c1c(=O)n(Cc1cccc(F)c1)c(=O)n2C`, the Potency result was “inactive”.
Then `CN(C)CCCNC(=S)N1CCC(c2nc3ccccc3[nH]2)CC1`, with “inactive”; and `O=C(CN1CCN(c2ccccn2)CC1)NC1CCCCC1`, with “inactive”; and `Cc1ccc(NS(=O)(=O)c2ccc(N/N=C/c3ccccc3OCC(=O)O)c([N+](=O)[O-])c2)c(C)c1`, with 9.28 µM (active).
Then `Cc1nc2ccccc2n1CC(O)c1ccccc1` (centres undefined), with “inactive”; and `CCC(C(=O)NC1CCCC1)N(C(=O)Cn1nnc(-c2ccc(C)o2)n1)c1ccc(OC)c(OC)c1` (centres undefined), with “inactive”; and `CC(C)(C)SCCSC1=CC(=O)CC(c2ccccc2)C1` (centres undefined), with “inactive”.
Then `O=C(CN1CCCCCC1)Nc1ccc(S(=O)(=O)N2CCCCC2)cc1`, with “inactive”; and `Cc1cc([N+](=O)[O-])ccc1NC1CCCC1`, with “inactive”; and `COCCCNC(=O)[C@H]1N2C(=O)c3ccccc3C2SC1(C)C` (some centres undefined), with “inactive”.
Turning to `CS(=O)(=O)N1CCN(c2ccc(C(=O)NC3C4CC5CC(C4)CC3C5)cc2[N+](=O)[O-])CC1` (centres undefined), the Potency was 9.28 µM (active).
The value for `O=C(O)c1ccc(S(=O)(=O)N2CCOCC2)o1` was “inactive”; that for `CCC(C)[C@H]1COCCS(=O)(=O)N1Cc1ccc(C)cc1` (some centres undefined) was “inactive”.
Regarding `O=C(CN1C(=O)NC2(CCCCC2)C1=O)N1CCN(C(=O)c2cccs2)CC1`, the Potency entry is “inactive”.
As for `COCc1c(C(=O)OCC(=O)Nc2ccc(OC(F)F)cc2)oc2ccccc12`, the Potency result is “inactive”.
On to `Cc1cccn2c(=O)c(C=O)c(Nc3ccc(S(N)(=O)=O)cc3)nc12`, for which the Potency is 5.86 µM (active).
Then `COc1cccc(C(=O)OCc2cc(=O)oc3c(C)c(C)ccc23)c1OC`, with “inactive”; and `CCCn1cc(S(=O)(=O)c2ccc(C)cc2)c(=O)c2cc(OCC)ccc21`, with “inactive”.
The value for `O=C(Nc1ccccc1-c1nnn(CC(=O)N2CCN(c3ccccc3)CC2)n1)c1cccs1` was 9.28 µM (active); that for `NCCCCC(N)C(=O)O` (centres undefined) was “inactive”; that for `COc1ccc(CNC(=O)C(C)NCc2ccccc2Cl)cc1` (centres undefined) was “inactive”.
The value for `CC(=O)c1ccc(S(=O)(=O)NCc2nnnn2-c2ccccc2)cc1` was “inactive”; that for `COc1ccc(C(=O)NC(=S)N2CCNC(=O)C2CC(=O)OC(C)C)cc1` (centres undefined) was “inactive”; that for `O=S(=O)(Nc1ccccc1)c1ccc(NS(=O)(=O)c2cccs2)cc1` was “inactive”.
Regarding `COc1cccc(-c2ccc3c(c2)S(=O)(=O)c2cccc(C(=O)O)c2C3=O)c1OC`, the Potency result was “inactive”.
Then `COc1ccc(C(=O)CN(C(=O)c2ccc(Cl)cc2)N2C(=O)c3ccccc3C2=O)cc1`, with “inactive”; and `COc1ccccc1CNC(=O)C1CCN(C(=O)[C@@H]2Cc3ccccc3CN2)CC1`, with “inactive”.
Then `CC(C)(C)OC(=O)N1CCC(NC(=O)c2[nH]cnc2C(=O)N[C@@H](Cc2ccccc2)C(=O)OCc2ccccc2)CC1`, with 1.47 µM (active); and `O=C(C1=C[C@H](c2coc3ccccc3c2=O)C[C@H](OCc2ccc(CO)cc2)O1)N1CCN(Cc2ccccc2)CC1`, with 5.86 µM (active); and `COP1(=O)C[C@@H](O)[C@@H](O)[C@@H](COCc2ccccc2)O1` (some centres undefined), with “inactive”.
Then `CCN(CC)CCn1c2c(c(SCC(=O)Nc3nc4ccccc4s3)nc1=O)CCCC2`, with 11.7 µM (active); and `O=C(Nc1ccc(C(=O)O)cc1)/C(=C\c1ccccc1)NC(=O)c1ccc(Br)cc1`, with “inactive”.
As to `O=C(Nc1ccccc1Cl)Nc1cccc2cccnc12`, the Potency result was “inactive”.
The value for `CC(NC(=O)c1ccccc1F)c1cccc2ccccc12` (centres undefined) was “inactive”; that for `CNC(=O)c1[nH]cnc1C(=O)N[C@@H](CC(C)C)C(=O)OC(C)(C)C` was “inactive”; that for `CCN1CCC2(CCN(Cc3cn[nH]c3-c3ccc(OC)c(F)c3)C2)C1` (centres undefined) was 10.4 µM (active).
The value for `CCCCCC(O)(CCN1CCCCC1)c1ccccc1` (centres undefined) was “inactive”.
For the molecule `COC(=O)c1ccc(NC(=O)CSc2nncn2-c2cccnc2)cc1`, the Potency entry was “inactive”.
With `CN1CCN(S(=O)(=O)c2cccc(C(=O)N3CCc4ccccc43)c2)CC1`, the Potency entry is “inactive”.
As to `Cc1cc(C)c(SCCc2ccncc2)c(C)c1`, the Potency is 10.4 µM (active).
The value for `CCOC(=O)CCP(=O)(O)C(O)(c1ccccc1)c1ccccc1` was “inactive”.
Then `O=C(CCCCCn1c(=S)[nH]c2ccsc2c1=O)NC1CCCCC1`, with 13.1 µM (active); and `CCCCN(C(=O)c1nn(C)c(=O)c2ccccc12)c1c(N)n(CCC)c(=O)[nH]c1=O`, with “inactive”.
Then `Nc1c(C(=O)NCc2ccccc2)sc2nc3c(cc12)C(=O)CCC3`, with “inactive”; and `Cc1ccc2[nH]c(C)c(CCNC(=O)NC3CCCCC3)c2c1`, with 1.47 µM (active); and `CCOCCn1c(-c2ccccc2)nc2ccccc21`, with “inactive”.
In the case of `CC1CCc2c(sc3nc4n(c(=O)c23)CCS4)C1` (centres undefined), the Potency result is “inactive”.
For the molecule `CC(=O)Nc1nc2c(s1)C(=O)NCC(C)(C)C2`, the Potency entry was “inactive”.
Then `COC(=O)CC1=NN(c2nc(C)cc(C)n2)C(=O)C1`, with “inactive”; and `COc1ccccc1C(=O)NCc1nnc(SC(C)C(=O)Nc2nccs2)n1C` (centres undefined), with “inactive”.
Then `CCN(CC)c1ccc(C(=O)N/N=C(\C)c2cccc(OC)c2)cc1`, with “inactive”; and `COC(=O)C1CCN(C(=O)c2ccc3oc(Cc4ccc(Cl)cc4)nc3c2)CC1`, with “inactive”; and `COc1ccc(N2CCN(C(=O)c3cccs3)CC2)cc1`, with 13.1 µM (active).
In the case of `CC(NC(=O)C(C)(C)C)C(c1cccs1)N1CCN(Cc2ccccc2)CC1` (centres undefined), the Potency entry is “inactive”.
`O=C1CC[C@H](O)CCN1[C@H](CSc1ccc(Br)cc1)Cc1ccccc1`: the Potency result is “inactive”.
The value for `COc1cccc(NC(=O)CN(C)C(=O)CSC(=S)N2CCCC2)c1` was “inactive”; that for `CCOC(=O)N1CCN(c2c(NCCN3CCN(c4ccccc4F)CC3)c(=O)c2=O)CC1` was “inactive”.
The value for `O=C(O)c1cc(S(=O)(=O)Nc2ccc3cn[nH]c3c2)ccc1Br` was “inactive”.
The value for `CC1CCC(NC(=O)CNC(=O)c2ccc3ccccc3c2)CC1` (centres undefined) was “inactive”; that for `CC1CN(c2nc(-c3ccccc3)nnc2-c2ccccc2)CC(C)O1` (centres undefined) was 0.828 µM (active).
Turning to `O=C(N/N=C/c1ccc(O)c2ccccc12)c1cccnc1`, the Potency entry is “inactive”.
For the molecule `CCOC(=O)N1CCN(C(=O)CSc2nc(=O)n3cccc(C)c3n2)CC1`, the Potency entry is “inactive”.
The value for `CCc1sc(C(=O)N2CCN(CC(=O)Nc3cccc(F)c3)CC2)cc1C` was “inactive”; that for `CCOc1ccccc1Nc1ccc(C(=O)O)cc1[N+](=O)[O-]` was “inactive”; that for `CC(C)C[C@H](NC(=O)Nc1cccc(C(F)(F)F)c1)C(=O)O` was “inactive”.
Then `CCOC(=O)C1CCN(C(=O)Nc2ccc(Cl)cc2)CC1`, with “inactive”.
Then `C/C(N)=C(/C#N)C(=O)COC(=O)C1=NN(c2ccccc2)C(=O)CC1`, with “inactive”; and `C=C(C)Cn1c(N2CCN(CC)CC2)nc2c1c(=O)[nH]c(=O)n2C`, with 2.33 µM (active); and `O=Cc1cn(Cc2ccccc2)nc1-c1cccnc1`, with “inactive”.
Consider `O=C(NC1CCN(Cc2ccccc2)CC1)c1c(F)cccc1F`, for which the Potency entry is “inactive”.
With `Cc1nc(C)c(-c2nnc(-c3cccc(S(=O)(=O)N(C)C)c3)o2)cc1C(=O)NN`, the Potency result was “inactive”.
Then `Cc1ccn2c(=O)nc(SCC(=O)NCc3ccc(F)cc3)nc2c1`, with “inactive”.
Consider `CCN(CC)C(=O)c1nc[nH]c1C(=O)N(C)Cc1ccccc1`, for which the Potency result is “inactive”.
Consider `CCCCNC(=O)CCn1nc(-c2ccc(Cl)cc2)ccc1=O`, for which the Potency result is “inactive”.
For the molecule `O=C(COc1ccc(Cl)cc1)NCCC1=CCCCC1`, the Potency result was “inactive”.
Then `COC(=O)c1ccc(CNC(=O)c2ccc3oc(C(C)C)nc3c2)cc1`, with “inactive”; and `O=S(=O)([N-]c1nc2ccccc2nc1-[n+]1ccc(Cc2ccccc2)cc1)c1ccc(Br)s1`, with 13.1 µM (active); and `COC(=O)c1cccc(N(C(=O)CNC(=O)c2cccs2)C(C(=O)NCC2CCCO2)c2ccc(OC)c(OC)c2)c1` (centres undefined), with “inactive”.
Then `COC(=O)c1c(NC(=O)COc2ccc(Cl)cc2Cl)sc2c1CC(C)(C)NC2(C)C`, with 6.57 µM (active); and `Cc1ccccc1N1CCN(CCCN2C(=O)C3CCCCN3C2=O)CC1` (centres undefined), with “inactive”; and `O=C(O)CSc1ccc(S(=O)(=O)N2CCCC2)cn1`, with “inactive”.
Then `Cc1ccc(N2C(=O)CC(Nc3cccc4ccccc34)C2=O)cc1` (centres undefined), with “inactive”.
